Source: PubChem BioAssay AID425 (Sanford-Burnham Center for Chemical Genomics, 2006)
The whole screen tested about 110,000 compounds, of which about 190 (0.17%) were called active. Only a selection was taken, and actives are over-represented in it overall. Measured potencies and affinities stand elsewhere. Values without a mark were called inactive. Cut-off read from the data, not from the text of the source: active = inhibition above about 50%; inactive = the rest.

Each molecule was assayed against Dual specificity protein phosphatase 6 (Rattus norvegicus) (UniProt Q64346) (assay: inhibition of rat DUSP6 enzyme activity – biochemical, in vitro, primary screen (AID 425;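 note: plate controls were vehicle for no effect and reference inhibitor for full effect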)). Settings: recombinant MKP-3 phosphatase activity, fluorescence; at 20 µM; active compounds read high.
Sequence of Dual specificity protein phosphatase 6 (Rattus norvegicus) (Q64346 whole entry, looked up): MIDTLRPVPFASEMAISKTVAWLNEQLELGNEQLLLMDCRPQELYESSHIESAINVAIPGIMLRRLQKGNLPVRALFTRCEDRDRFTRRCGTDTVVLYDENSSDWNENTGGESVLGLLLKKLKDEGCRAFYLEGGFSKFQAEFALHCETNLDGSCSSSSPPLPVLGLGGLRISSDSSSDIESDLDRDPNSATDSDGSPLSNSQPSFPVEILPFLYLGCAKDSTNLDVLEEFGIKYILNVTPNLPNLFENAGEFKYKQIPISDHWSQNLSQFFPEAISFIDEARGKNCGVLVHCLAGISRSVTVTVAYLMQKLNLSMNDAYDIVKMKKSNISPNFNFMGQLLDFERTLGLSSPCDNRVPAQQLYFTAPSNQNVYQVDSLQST
With `O=C1NC(=S)N(c2cccc(Br)c2)C(=O)/C1=C/c1ccco1` the inhibition was 108% (active). In the case of `CCN1C(=O)/C(=C/c2ccoc2)C(=O)NC1=S`, the inhibition was 107% (active). Work on `CN(C)c1ccc(C=C2C(=O)NC(=S)N(c3ccccc3F)C2=O)cc1` yielded an inhibition of -0.6%. In the case of `O=C1NC(=S)N(c2ccccc2)C(=O)/C1=C/c1ccco1`, the inhibition was 102% (active). Molecule `CN(C)C(=O)Oc1ccc(OC(=O)c2ccccc2)cc1` has an inhibition of -6.4%. In the case of `O=C1NC(=O)N(c2cccc(Br)c2)C(=O)/C1=C/c1ccco1`, the inhibition was 97.8% (active). Work on `O=C1NC(=S)N(c2ccc(Br)cc2)C(=O)/C1=C/c1ccc(-c2ccccc2C(=O)O)o1` yielded an inhibition of 4.4%. Work on `C=CCN1C(=O)/C(=C\c2ccc(C)o2)C(=O)NC1=S` yielded an inhibition of 8.6%. With `CN(CN1C(=O)C(=O)c2cc([N+](=O)[O-])ccc21)[N+](=O)[O-]` the inhibition was 86.6% (active). Molecule `CCOC(=O)C1CCN(/C=C2/C(=O)NC(=O)N(Cc3ccco3)C2=O)CC1` has an inhibition of -5.2%. `CCN1C(=O)/C(=C/c2cccn2C)C(=O)NC1=S` was tested, and the inhibition was 108% (active). Molecule `CN1C(=O)NC(=O)/C(=C/c2ccc(I)o2)C1=O` has an inhibition of -0.4%. For `Clc1ccc(CCNCc2ccc3c(c2)OCO3)c(Cl)c1`, the inhibition was 1.1%. In the case of `Cc1cccc(N2C(=O)NC(=O)C(=Cc3ccco3)C2=O)c1`, the inhibition was 2.3%. With `C=CCN1C(=O)/C(=C\C=C\c2ccco2)C(=O)NC1=S` the inhibition was 83.7% (active). In the case of `CCOc1ccc(N2C(=O)/C(=C/c3cc(Cl)ccc3O)C(=O)NC2=S)cc1`, the inhibition was 4.8%. Work on `CCC1(c2ccccc2)C(=O)NC(=O)N(C(=O)c2cccc(F)c2)C1=O` (stereo not given) yielded an inhibition of -3.3%. With `CCOc1ccc(N2C(=O)/C(=C/c3ccco3)C(=O)NC2=S)cc1` the inhibition was 107% (active). `CCOc1ccc2ccccc2c1/C=C1\C(=O)NC(=S)N(c2ccccc2)C1=O` gave an inhibition of 0.5%. For `CCOc1ccc(N2C(=O)NC(=O)/C(=C\c3ccc(C)o3)C2=O)cc1`, the inhibition was 3.6%. Work on `Cc1ccccc1C(=O)Nc1cc(Cl)c([N+](=O)[O-])cc1Cl` yielded an inhibition of 1.4%. In the case of `CCN1C(=O)/C(=C/c2ccc(OC)c3ccccc23)C(=O)NC1=S`, the inhibition was 2.2%. `O=C(c1cc2c(s1)CCCC2)N1CCC2(CC1)OCCO2` gave an inhibition of -11.3%. Work on `O=C1NC(=O)C(=Cc2ccc(OCc3cccc(C(=O)O)c3)cc2)C(=O)N1` yielded an inhibition of -1%. `Cc1cc(OCc2ccc(F)cc2)c2c3c(c(=O)oc2c1)CCCC3` was tested, and the inhibition was 2.6%. `CCOc1c(P(=S)(N(C)C)N(C)C)c(C)nn1-c1ccccc1` gave an inhibition of -4.3%. `Cc1ccc(C=C2C(=O)N(C)C(=O)N(C)C2=O)o1` gave an inhibition of -11.1%. With `CCCc1[nH]nc2c1C1(C(=O)N(CC(N)=O)c3ccccc31)C(C(=O)OC)=C(N)O2` (stereo not given) the inhibition was -2.9%. `CN1CCN(c2ccc(NC(=O)C(C)(C)C)cc2)CC1` gave an inhibition of -2.3%. In the case of `Oc1ccc(CC2CC3CCN2CC3)cc1O` (stereo not given), the inhibition was -5.2%. `O=[N+]([O-])c1ccc(N2CCN(Cc3ccccc3)CC2)c(Cl)c1` was tested, and the inhibition was -2.4%. Work on `CC(C)c1ccc(N2C(=O)NC(=O)/C(=C/c3ccco3)C2=O)cc1` yielded an inhibition of 4.9%. `O=c1c2ccccc2nc(-c2ccccc2F)n1-c1ccc(Cl)cc1` showed an inhibition of 3.1%. `Cc1ccc2nc3c(cc2c1)CC1(C(=O)N(C)C(=O)N(C)C1=O)C1CCCCN31` (stereo not given) showed an inhibition of -20.3%. With `C=CCN1C(=O)/C(=C\c2cccn2-c2cccc([N+](=O)[O-])c2)C(=O)NC1=S` the inhibition was 94.7% (active). Work on `CCOc1ccc(N2C(=O)/C(=C/c3ccc(C)o3)C(=O)NC2=S)cc1` yielded an inhibition of 13.5%. For `Cn1cccc1/C=C1/C(=O)NC(=S)N(c2ccc(Cl)cc2)C1=O`, the inhibition was 77.8% (active). `COc1ccc(N2C(=O)/C(=C/c3ccc(I)o3)C(=O)NC2=S)cc1` was tested, and the inhibition was 108% (active). `CC1CCC(C(=O)NC(C(=O)N2CCC3(CC2)OCCO3)C(C)C)CC1` (stereo not given) gave an inhibition of -15.8%. `O=C1NC(=O)N(c2ccccc2)C(=O)/C1=C/c1ccoc1` showed an inhibition of 4.9%. For `CN1C(=O)C(=Cc2cccn2-c2cccc([N+](=O)[O-])c2)C(=O)N(C)C1=O`, the inhibition was 4.9%. With `C=CCN1C(=O)NC(=O)C(=Cc2cccn2C)C1=O` the inhibition was 2.3%. Work on `CN(C)C(=O)Oc1ccc([N+](=O)[O-])cc1` yielded an inhibition of -1.2%. Work on `O=[N+]([O-])c1ccc(N2CCNCC2)cc1NCCOc1ccccc1` yielded an inhibition of 3.6%. Work on `O=C(Nc1cccc(OC(=O)N2CCOCC2)c1)N1CCOCC1` yielded an inhibition of 0.2%. `O=C(c1ccc(N2N=N2)cc1)c1ccc(N2N=N2)cc1` was tested, and the inhibition was -3.2%. With `CCOc1ccc(N2C(=O)/C(=C/c3ccc(Br)o3)C(=O)NC2=S)cc1` the inhibition was 104% (active). Work on `O=C1NC(=O)N(Cc2ccccc2)C(=O)/C1=C\C=C\c1ccco1` yielded an inhibition of 3.4%. `COC(=O)CCCNC(=O)CN1CC(c2ccccc2)CC1=O` (stereo not given) showed an inhibition of -1.1%. For `O=C1NC(=S)N(c2ccc(F)cc2)C(=O)/C1=C/c1ccc(Br)o1`, the inhibition was 90.9% (active). `COc1ccc(CN2C(=O)NC(=O)/C(=C\c3ccoc3)C2=O)cc1` gave an inhibition of 5.2%. Molecule `COc1ccc(N2C(=O)/C(=C/c3ccc(-c4cc(C(=O)O)ccc4Cl)o3)C(=O)NC2=S)cc1` has an inhibition of 9.5%. With `O=C1NC(=S)N(c2cccc(Cl)c2)C(=O)/C1=C/c1ccc(Cl)cc1` the inhibition was -0.2%. For `Cc1ccc(C=C2C(=O)NC(=S)N(c3ccccc3F)C2=O)s1`, the inhibition was 3%. `O=C(COc1ccc(Cl)cc1)N1CCN(Cc2ccc([N+](=O)[O-])cc2)CC1` was tested, and the inhibition was -0.9%. In the case of `O=C1NC(=S)N(c2ccccc2F)C(=O)C1=Cc1ccco1`, the inhibition was 99% (active). For `O=C1N(CN2CCOCC2)c2ccccc2C1(O)c1c[nH]c2ccccc12` (stereo not given), the inhibition was 0.3%. In the case of `Cn1cc(/C=C2\C(=O)NC(=O)N(Cc3ccccc3)C2=O)c2ccccc21`, the inhibition was 2.1%. With `O=C1NC(=S)N(c2cccc(Br)c2)C(=O)/C1=C/c1cccs1` the inhibition was 5.7%. With `CN1CCN(Cc2nc3ccccc3n2C)CC1` the inhibition was -3%. In the case of `CCOc1ccc(N2C(=O)/C(=C/c3ccc(C)cc3)C(=O)NC2=S)cc1`, the inhibition was 2.5%. Work on `O=C1NC(=O)N(c2ccc(Cl)cc2)C(=O)/C1=C/c1ccc(Br)o1` yielded an inhibition of 41.4%. `CCC1(C)CC(CCNCc2ccccc2)(c2ccc(C)cc2)CCO1` (stereo not given) showed an inhibition of -4%. `CC(C)N1CCN(Cc2cc(Br)ccc2O)CC1` gave an inhibition of -1.8%. With `O=C1c2ccccc2C2(c3ccc(Cl)cc3)NCCN12` (stereo not given) the inhibition was -7.5%. Molecule `CCN1CCN(c2ccc(C(F)(F)F)cn2)CC1` has an inhibition of 2.1%. With `O=C1NC(=S)N(c2ccc(Cl)cc2)C(=O)/C1=C/c1ccc(-c2ccccc2C(=O)O)o1` the inhibition was 6.3%. `O=C1NC(=S)N(c2cccc(Br)c2)C(=O)/C1=C/C=C/c1ccccc1` showed an inhibition of 11.1%. With `C=CCN1C(=O)/C(=C\c2cccn2-c2ccc([N+](=O)[O-])cc2)C(=O)NC1=S` the inhibition was 37.5%. Molecule `CN1C(=O)NC(=O)/C(=C/c2ccc(Br)o2)C1=O` has an inhibition of 6%.
